The text below walks through data of PubChem BioAssay (NCATS).

Inconclusive results are not listed. A number with no mark means an inactive call. Calls of active or inactive are those of the source. Calls come from the whole dose curve; as a rule, active = well fitted curve in the direction sought with a large enough effect; inconclusive = small, poorly fitted or top-dose-only effect, or another doubt; inactive = no such curve, though single readings can be large; an effect the other way counts as inactive or inconclusive.

As a reminder, the viability is a read-out of living cells in per cent, often relative to untreated cells.

Experiment [1] is described as follows: Quantitative High-Throughput drug screen in 47 multiple myeloma cell lines against the NCATS MIPE library collection: Delta47_JCRB cell viability assay (AID 1918925; note: nearly all actives have a fitted effect of over 45% in size). The method, boiled down:
(§1)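 Relative luminescence from CellTiter-Glo served as the viability signal, referenced to DMSO-treated (100%) and cell-free medium (0%) controls. Treatment lasted 48 hours at 37C with 500 cells per well.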

Experiment [2] can be described thus: Quantitative High-Throughput drug screen in 47 multiple myeloma cell lines against the NCATS MIPE library collection: EJM_DSMZ cell viability assay (AID 1918926; note: nearly all actives have a fitted effect of over 30% in size). The method in brief:
as §1

Experiment [3] in a line: Quantitative High-Throughput drug screen in 47 multiple myeloma cell lines against the NCATS MIPE library collection: AMO1_DSMZ cell viability assay (AID 1918927; note: nearly all actives have a fitted effect of over 30% in size). The method, boiled down: as §1
The nature of experiment [4]: Quantitative High-Throughput drug screen in 47 multiple myeloma cell lines against the NCATS MIPE library collection: ARP1_JJKsccF8 cell viability assay (AID 1918928; note: nearly all actives have a fitted effect of over 40% in size). The method, boiled down:
(§2)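 500 cells/well; MIPE 4.0 library pinned in; 48 h, 37 °C, 5% CO2; CellTiter-Glo ATP luminescence. Controls: DMSO = 100% viability, medium only = 0%.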

The nature of experiment [5]: Quantitative High-Throughput drug screen in 47 multiple myeloma cell lines against the NCATS MIPE library collection: JIM3_ECACC cell viability assay (AID 1918963; note: nearly all actives have a fitted effect of over 35% in size). The method in brief:
(§3)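 We plated 500 myeloma cells per well, pinned in MIPE 4.0 compounds, and incubated for 48 hours at 37C. ATP was then quantified with CellTiter-Glo, with DMSO and media-only wells defining 100% and 0%.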

Experiment [6] in a line: Quantitative High-Throughput drug screen in 47 multiple myeloma cell lines against the NCATS MIPE library collection: JIM1_ECACC cell viability assay (AID 1918964). The method in brief: as §1
Experiment [7] in a line: Quantitative High-Throughput drug screen in 47 multiple myeloma cell lines against the NCATS MIPE library collection: INA6_PLB cell viability assay (AID 1918965; note: nearly all actives have a fitted effect of over 55% in size). The method in brief:
(§4)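 Viability readout: CellTiter-Glo luminescence following 5 min room-temperature incubation with reagent. Prior exposure: 48 h, 37C, humidified 5% CO2, 500 cells per well.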

Experiment [8] can be described thus: Quantitative High-Throughput drug screen in 47 multiple myeloma cell lines against the NCATS MIPE library collection: JJN3_DSMZ cell viability assay (AID 1918966; note: nearly all actives have a fitted effect of over 50% in size). The method, boiled down: as §1
Experiment [9] can be described thus: Quantitative High-Throughput drug screen in 47 multiple myeloma cell lines against the NCATS MIPE library collection: H1112_PLB cell viability assay (AID 1918967; note: nearly all actives have a fitted effect of over 30% in size). The method, boiled down:
as §1

Experiment [10] in a line: Quantitative High-Throughput drug screen in 47 multiple myeloma cell lines against the NCATS MIPE library collection: Karpas25_ECACC cell viability assay (AID 1918968; note: nearly all actives have a fitted effect of over 35% in size). The method in brief: as §1
Experiment [11] is described as follows: Quantitative High-Throughput drug screen in 47 multiple myeloma cell lines against the NCATS MIPE library collection: KMS12BM_JCRB cell viability assay (AID 1918971). Note: nearly all actives have a fitted effect of over 35% in size. The method, boiled down: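 CellTiter-Glo luminescence (ATP) after 48 h compound exposure, 37C/5% CO2; 500 cells/well; MIPE 4.0 approved/investigational drugs pinned in; DMSO = 100%, media only = 0% viability.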

Experiment [12] can be described thus: Quantitative High-Throughput drug screen in 47 multiple myeloma cell lines against the NCATS MIPE library collection: KMS20_JCRB cell viability assay (AID 1918973). Note: nearly all actives have a fitted effect of over 45% in size. The method, boiled down: as §1
Experiment [13] can be described thus: Quantitative High-Throughput drug screen in 47 multiple myeloma cell lines against the NCATS MIPE library collection: Karpas620_DSMZ cell viability assay (AID 1918959). Note: nearly all actives have a fitted effect of over 30% in size. The method in brief: as §3
The nature of experiment [14]: Quantitative High-Throughput drug screen in 47 multiple myeloma cell lines against the NCATS MIPE library collection: KMM1_JCRB cell viability assay (AID 1918960). Note: nearly all actives have a fitted effect of over 30% in size. The method in brief:
as §2

Experiment [15] can be described thus: Quantitative High-Throughput drug screen in 47 multiple myeloma cell lines against the NCATS MIPE library collection: Karpas417_ECACC cell viability assay (AID 1918961). The following applies: Karpas417 myeloma viability, CellTiter-Glo ATP luminescence, 48 h; viability (% of DMSO): at 45.8 µM (top of the series). The method, boiled down: as §4
(Cellular ATP, detected with luciferase, serves as a proxy for viable cell number.)

Experiment [16] is described as follows: Quantitative High-Throughput drug screen in 47 multiple myeloma cell lines against the NCATS MIPE library collection: KHM11_PLB cell viability assay (AID 1918962). Note: nearly all actives have a fitted effect of over 35% in size. The method, boiled down:
as §3

A short description of experiment [17]: Quantitative High-Throughput drug screen in 47 multiple myeloma cell lines against the NCATS MIPE library collection: KMS12PE_JCRB cell viability assay (AID 1918972). Note: nearly all actives have a fitted effect of over 30% in size. The method in brief:
as §4

A short description of experiment [18]: Quantitative High-Throughput drug screen in 47 multiple myeloma cell lines against the NCATS MIPE library collection: KMS21BM_JCRB cell viability assay (AID 1918974). The note with it: ATP luminescence, 48 h; viability: at 45.8 µM (top of the series) unless noted. The method in brief:
as §1

Experiment [19] can be described thus: Quantitative High-Throughput drug screen in 47 multiple myeloma cell lines against the NCATS MIPE library collection: ARD_JJKsccE7 cell viability assay (AID 1918929). The method in brief:
as §1

Experiment [20] in a line: Quantitative High-Throughput drug screen in 47 multiple myeloma cell lines against the NCATS MIPE library collection: KMS27_JCRB cell viability assay (AID 1918970). Note: nearly all actives have a fitted effect of over 30% in size. The method in brief: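 Each line is seeded at 500 cells per well and treated with library compounds for 48 hours under 37 °C, 5% CO2. CellTiter-Glo is then added for 5 min at room temperature before median relative luminescence is recorded.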
Potency is the fitted concentration of half-maximal effect.

As to `Cc1cc(Nc2cc(CN3CCOCC3)c3nc(C)c(Cc4ccc(Cl)cc4F)n3n2)n[nH]1`, the Potency is 10.5 µM (active) in experiment [1]; 16.6 µM (active) in experiment [2]; 0.526 µM (active) in [3]; 13.2 µM (active) in experiment [4]; 4.69 µM (active) in [5]; 0.418 µM (active) in experiment [6]. Besides, the Potency was 2.35 µM (active) in experiment [7]; 18.7 µM (active) in experiment [8]; 23.5 µM (active) in experiment [9]; 20.9 µM (active) in experiment [10]; 5.26 µM (active) in experiment [11]; 5.26 µM (active) in [12].
For `Cc1ccc(C(N)=O)cc1Nc1nccc(-c2cn(C(C)C)c3cnccc23)n1`, the Potency is 3.32 µM (active) in [1]; 7.43 µM (active) in [2]; 2.64 µM (active) in experiment [3]; 6.62 µM (active) in [4]; 6.62 µM (active) in [13]; 4.18 µM (active) in experiment [14]. The Potency in experiment [15] was 2.96 µM (active); in experiment [16], 3.32 µM (active); in experiment [5], 5.26 µM (active); in [6], 2.35 µM (active); in experiment [7], 2.64 µM (active); in [9] it was 3.32 µM (active). The Potency in experiment [10] was 3.72 µM (active); in [11], 16.6 µM (active); in [17], 5.9 µM (active); in experiment [12] it was 4.18 µM (active); in [18], 0.935 µM (active).
As to `Nc1nccc(Oc2ccc(NC(=O)c3c[nH]cc(-c4ccc(F)cc4)c3=O)cc2F)c1Cl`, the Potency was 16.6 µM (active) in experiment [1]; 5.9 µM (active) in experiment [2]; 2.35 µM (active) in experiment [3]; 14.8 µM (active) in experiment [4]; 6.62 µM (active) in [19]; 2.96 µM (active) in [14]. In addition, the Potency is 18.7 µM (active) in experiment [16]; 26.4 µM (active) in experiment [5]; 18.7 µM (active) in experiment [7]; 20.9 µM (active) in [9]; 16.6 µM (active) in experiment [10]; 16.6 µM (active) in experiment [11]. Besides, in experiment [17], the Potency entry was “inactive”.
With `CN1CCN(c2cc(C(=O)Nc3ccc4c(c3)-c3c(c(C(N)=O)nn3-c3ccc(F)cc3)CC4)c(Cl)cn2)CC1`, the Potency in experiment [1] is 0.935 µM (active); in experiment [2] it was 0.833 µM (active); in experiment [3] it was 7.43 µM (active); in experiment [13], 23.5 µM (active); in [14], 20.9 µM (active); in experiment [16], 5.9 µM (active). Further, the Potency in experiment [5] is 6.62 µM (active); in [6], 8.33 µM (active); in [7], 1.05 µM (active); in experiment [8] it was 0.235 µM (active); in [9] it was 2.35 µM (active); in experiment [20], 7.43 µM (active). Also, the Potency was 23.5 µM (active) in experiment [11], 20.9 µM (active) in [17] and 2.96 µM (active) in experiment [12].
With `COc1ccc(CC2c3cc(OC)c(OC)cc3CC[N+]2(C)CCC(=O)OCCCCCOC(=O)CC[N+]2(C)CCc3cc(OC)c(OC)cc3C2Cc2ccc(OC)c(OC)c2)cc1OC` (centres undefined), the Potency in experiment [1] was 3.28 µM (active). Moreover, in experiment [2], the viability, % of control was 94.3% [at 5.15 µM]. Further, the viability, % of DMSO was 97.7% [at 5.15 µM] in experiment [3] and 113% [at 5.15 µM] in [11]. Also, the viability in experiment [19] is 97.8% [at 5.15 µM]; in experiment [9] it was 104% [at 5.15 µM]. The viability (% of DMSO) in [13] was 107% [at 5.15 µM]; in experiment [14], 84% [at 5.15 µM]; in [6] it was 83.6% [at 5.15 µM]; in experiment [20] it was 108% [at 5.15 µM]. In experiment [16], the viability, % of DMSO control is 95.7% [at 5.15 µM]. In addition, the viability, percent of control in experiment [5] was 105% [at 5.15 µM].
